A selection follows.
aSyn 5UTR act: Activators via SNCA 5'UTR binding, MLPCN; alpha-synuclein 5'UTR reporter, activators screen; activity score, % (tested at 7.5 µM), hits read low; actives 7.1% (n = 300,000); in the data active = activity score below about -60%
Numbers stand for hits.

How did Cc1cc(C)n(-c2nc3ccccc3c(=O)n2OCC(N)=O)n1 do in these assays?
aSyn 5UTR act: -63.2

How did O=C(/C=C/c1ccc2c(c1)OCO2)c1ccc[nH]1 do in these assays?
aSyn 5UTR act: -279

What do the screens show for `Cc1sc(NC(=O)CCCC(=O)O)c(C(N)=O)c1-c1ccccc1`?
aSyn 5UTR act: inactive

Results for CCOc1ccc(NC(=O)c2cc3ccccc3cc2OC)cc1 ?
aSyn 5UTR act: -133

How did CC(=O)Cn1cnc2c(cnn2-c2ccc(C)c(C)c2)c1=O do in these assays?
aSyn 5UTR act: -106

How did Cc1ccc(-c2nc(Nc3cccc(C)c3)sc2CC(=O)O)cc1 do in these assays?
aSyn 5UTR act: -143

Results for O=c1[nH]c2ccc(NCc3ccc(OCc4ccccc4Cl)cc3)cc2[nH]1 ?
aSyn 5UTR act: -80

What do the screens show for `Cc1ccsc1/C=N\NC(=O)c1cc(C(C)(C)C)[nH]n1`?
aSyn 5UTR act: -138

How did COc1ccc(S(=O)(=O)Nc2ccccc2OC)cc1NC(=O)c1cc2ccccc2oc1=O do in these assays?
aSyn 5UTR act: -159

How did COc1cccc(C(=O)COc2ccc3c(C)cc(=O)oc3c2)c1 do in these assays?
aSyn 5UTR act: -106

How did COc1cccc2cc(C(=O)Nc3ccccc3C)/c(=N/O)oc12 do in these assays?
aSyn 5UTR act: -114

How did Fc1ccc(NC(=S)N2N=CCC2c2ccccc2)cc1 (stereo not given) do in these assays?
aSyn 5UTR act: -101

What do the screens show for `COc1ccc(/C=C2\N=C(SC)N(C)C2=O)cc1`?
aSyn 5UTR act: -63

How did CCOC(=O)c1ccccc1NC(=O)Cn1c(-c2nonc2N)nc2ccccc21 do in these assays?
aSyn 5UTR act: inactive

What do the screens show for `CC(=O)Nc1nc(-c2ccc(Cl)cc2)nc(C)c1C(C)=O`?
aSyn 5UTR act: -111

What do the screens show for `COCCN(CCOC)c1ncnc2c1cnn2-c1ccc(Cl)cc1`?
aSyn 5UTR act: -139

What do the screens show for `COc1cc(/C=N/Nc2nc(Nc3ccccc3)nc(-n3nc(C)cc3C)n2)cc(OC)c1OC`?
aSyn 5UTR act: -68

How did Nc1nccc(/C=C/c2c(F)cccc2Cl)n1 do in these assays?
aSyn 5UTR act: -103

How did CNC[C@H](CC1CCCCC1)NC[C@H](Cc1ccccc1)NCCC12CC3CC(CC(C3)C1)C2 do in these assays?
aSyn 5UTR act: inactive

How did O=C(CCl)Nc1cccc(-c2cnc3ccccc3n2)c1 do in these assays?
aSyn 5UTR act: -622

Results for Brc1ccc(N=Nc2ccc3ccccc3n2)cc1 ?
aSyn 5UTR act: inactive

What do the screens show for `C=CCNC(=O)c1ccc2nc(Cc3ccc(OC)cc3)oc2c1`?
aSyn 5UTR act: -139

How did Cc1cc(C)c2c(N)c(C(=O)N/N=C/c3cccnc3)sc2n1 do in these assays?
aSyn 5UTR act: -128.3

How did CCOc1ccc(Nc2c3ccccc3nc3ccccc23)cc1 do in these assays?
aSyn 5UTR act: -94

Results for Cc1ccc(NC(=O)CC2COc3ccccc3O2)cc1 (stereo not given) ?
aSyn 5UTR act: -89

What do the screens show for `CCN(CC)Cc1c(O)ccc2c1O/C(=C\C=C\c1ccccc1)C2=O`?
aSyn 5UTR act: -438

Results for COc1ccc(/C(C)=N/Nc2cccc(C(=O)O)c2)cc1OC ?
aSyn 5UTR act: -113

Results for O=C(NCc1cccs1)Nc1cccc(Cl)c1 ?
aSyn 5UTR act: -120

Results for O=[N+]([O-])c1cc(Cl)cc2c1nc(NCCO)c1ccccc12 ?
aSyn 5UTR act: -207

What do the screens show for `O=C(O)c1ccc(-c2noc(-c3ccccc3Cl)n2)cc1`?
aSyn 5UTR act: -97.4

How did COc1ccc2oc(=O)c(C(=O)NC3CCCCCC3)cc2c1 do in these assays?
aSyn 5UTR act: -173.6

How did CC(=O)Nc1ccc2nc(N)sc2c1 do in these assays?
aSyn 5UTR act: -107

Results for O=C(Nc1ccccc1)C1Cc2ccccc2CN1C(=O)c1ccco1 (stereo not given) ?
aSyn 5UTR act: -114.0

What do the screens show for `COc1ccc(N(CC(=O)Nc2cc(Cl)ccc2C)S(=O)(=O)c2c(C)noc2C)cc1`?
aSyn 5UTR act: inactive

What do the screens show for `O=C(NNC(=O)c1ccccc1OCc1ccccc1)c1ccccc1O`?
aSyn 5UTR act: inactive

Results for C=CCNc1ncnc2c1cnn2-c1cccc(C)c1 ?
aSyn 5UTR act: -133

What do the screens show for `NC(=NCCc1ccccc1)NC(=O)c1cc(Cl)ccc1O`?
aSyn 5UTR act: -108

What do the screens show for `O=C(CSc1nc2ccccc2o1)c1ccccc1`?
aSyn 5UTR act: -95.1

Results for Cc1cc(C)n(C(N)=NC(=O)c2ccc([N+](=O)[O-])cc2)n1 ?
aSyn 5UTR act: -154

How did O=C(Nc1ccc(Br)cc1)c1cc2ccccn2n1 do in these assays?
aSyn 5UTR act: -117

What do the screens show for `COc1cccc(NC(=O)c2c(C)nn(-c3ccccc3)c2Cl)c1`?
aSyn 5UTR act: -137

How did Cc1cc(NC(=O)Nc2ccc(Cl)cc2)no1 do in these assays?
aSyn 5UTR act: -110

What do the screens show for `Nc1cc(Cl)nc(N/N=C/c2c(O)ccc3ccccc23)n1`?
aSyn 5UTR act: -162

What do the screens show for `Cc1ccc(C(=O)COC(=O)c2cccs2)cc1`?
aSyn 5UTR act: -114.5

What do the screens show for `Cc1ccc2nc(-c3ccc(S(=O)(=O)N4CCCCC4)cc3)cn2c1`?
aSyn 5UTR act: -81.0

How did O=C(Nc1ccc(Cl)cn1)c1ccccc1[N+](=O)[O-] do in these assays?
aSyn 5UTR act: -77

Results for COc1ccc(C(=O)N/N=C(\c2ccccc2)c2ccccn2)cc1 ?
aSyn 5UTR act: inactive

What do the screens show for `CC(C)OC(=O)/C(=C/c1ccc2c(c1)c1ccccc1n2C)NC(=O)c1ccccc1`?
aSyn 5UTR act: -145.9

What do the screens show for `CCC(=O)Nc1ccc(NC(=O)c2cc3ccccc3o2)c(OC)c1`?
aSyn 5UTR act: -134

How did COc1ccccc1N1CCN(/N=C/C(Cl)=C/c2ccccc2)CC1 do in these assays?
aSyn 5UTR act: -159

What do the screens show for `C/C(=N\NC(=O)c1c[nH]c2ccccc12)c1ccco1`?
aSyn 5UTR act: -173.8

Results for Oc1ccccc1NCC(O)Cn1ccc2ccccc21 (stereo not given) ?
aSyn 5UTR act: -113

What do the screens show for `Cc1ccccc1NC(=O)c1cccc2nccnc12`?
aSyn 5UTR act: -74

Results for COc1ccc2[nH]c3c(=O)n(CCc4ccccc4)cnc3c2c1 ?
aSyn 5UTR act: -76

How did COCCCNC(=O)COc1ccc(Br)cc1Cl do in these assays?
aSyn 5UTR act: -146

Results for O=C(N/N=C/c1sc(=O)n(-c2ccccc2)c1Cl)c1ccccc1 ?
aSyn 5UTR act: -84

What do the screens show for `COc1ccc(NC(=O)c2ccco2)c(OC)c1`?
aSyn 5UTR act: -128

How did COc1ccc2oc(=Nc3cc(F)ccc3F)c(C(N)=O)cc2c1 do in these assays?
aSyn 5UTR act: -176

How did CCCCNC(=O)/C=C/c1cccs1 do in these assays?
aSyn 5UTR act: -86

What do the screens show for `S=C1NC(c2ccccc2)=NCN1c1ccc(Cl)cc1`?
aSyn 5UTR act: -84.0

Results for CCOC(=O)C1(Cc2cccc(OC)c2)CCCN(C(=O)c2ccccc2C)C1 (stereo not given) ?
aSyn 5UTR act: -84

Results for CN(C)S(=O)(=O)Oc1ccc(C(=O)Nc2cccc(Cl)c2)cc1 ?
aSyn 5UTR act: -244

How did CCOc1ccc(NC(=O)c2ccc(CC)s2)c([N+](=O)[O-])c1 do in these assays?
aSyn 5UTR act: -168

Compound activity deposited in PubChem BioAssay by Broad Institute.
